Assay outcomes as filed in PubChem.
Compounds with a hit are over-represented: about 7.8% of the library has one in this group of screens.
Lassa entry inh: Lassa virus entry inhibition. Potency, µM (doses to about 37.9 µM), without a hit: top-dose activity change, negative = inhibition, usual class: inhibitors. 300,000 compounds, 1.2% hits. Lassa virus pseudotype entry inhibition, cell reporter; calls by dose curve; tested in HEK293 cells; further: potency means the concentration at half of the fitted maximal effect; nearly all actives have a fitted effect of over 50% in size
HCV inh: HCV inhibition; Huh7.5.1 HCVcc-Cre infection, luciferase reporter, 44 h; Potency, µM (top dose mostly 41.8 µM), without a hit: top-dose activity change, negative = inhibition, usual class: inhibitors; 340,000 compounds, 3.4% hits; active means well fitted inhibition curve with a large enough effect; inconclusive means small, poorly fitted or top-dose-only effect, or another doubt; inactive means no such curve, though single readings can be large or run the other way; further: potency means the concentration at half of the fitted maximal effect
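Compounds are dispensed onto cells plated 4 h earlier at 1,000 per well, with HCVcc-Cre virus (about 0.5 moi) added next. Following 44 h of culture, luminescent signal is measured for 15 sec after 15 min with substrate at room temperature.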
Vaccinia Venus: inhibitors of vaccinia virus (Venus reporter); Vaccinia virus Venus reporter expression, fluorescence; Potency, µM (highest dose often 36.5 µM), without a hit: at the highest dose activity change, negative = inhibition, hits mostly inhibitors; 330,000 compounds, 0.46% hits; AID 720580; calls by dose curve; tested in A549 cells; further: potency means the concentration at half of the fitted maximal effect; nearly all actives have a fitted effect of over 30% in size
Vaccinia mCherry: vaccinia inhibition (mCherry reporter). Potency, µM (titrated, usually from 36.5 µM), for inactives: at the top dose activity change, negative = inhibition, actives largely listed as inhibitors. 310,000 compounds, 0.63% hits. Vaccinia virus mCherry reporter infection, fluorescence; calls by dose curve; tested in A549 cells; further: potency means the concentration at half of the fitted maximal effect; nearly all actives have a fitted effect of over 35% in size
Marburg entry inh: blocks Marburg virus binding to or entry into cells. Marburg virus pseudotyped entry inhibition, cell reporter. Potency, µM (top dose mostly 37.8 µM), without a hit: at the top dose activity change, negative = inhibition, usual class: inhibitors. 300,000 compounds, 1.8% hits; calls by dose curve; tested in HEK293 cells; further: potency means the concentration at half of the fitted maximal effect
HCMV antiviral: inhibitors of human cytomegalovirus | HFF cells, HCMV-luciferase reporter, 72 h; stronger effect = lower value | 410,000 compounds, 4.5% hits | activity change, negative = inhibition, % at 57.5 µM; in the data active means activity change below about -60%; inconclusive means no clear call, values can overlap the other calls; inactive means above about -39%
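HFF cells seeded 16 h at 37C, treated with compounds, infected with luciferase-reporter HCMV at MOI 1 PFU/cell; luciferase read at 72 h post infection, normalized to buffer-only and Salinomycin controls.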
An asterisk follows results filed as active; i = inactive; ? = inconclusive; nt = no result given; + = active, no number; ! = not confirmed by another sample; [ ] = remark or other dose. On the % scale 0 is the no-effect control and ±100 the full control effect.

SMILES	Lassa entry inh	HCV inh	Vaccinia Venus	Vaccinia mCherry	Marburg entry inh	HCMV antiviral
CC1CCCN(c2ccc(F)cc2N)C1 (stereo not given)	?	?	29.9%	-17.5%	?	-77.6*
Cc1cccc(NC(=O)COC(=O)CCc2c[nH]c3ccccc23)c1C	nt	-3.6%	nt	nt	nt	-24.9
Clc1ccc(-c2nc3ccccn3c2CN2CCCCC2)cc1	nt	-27.9%	nt	nt	nt	-76.7*
COc1ccc(C2=C(Nc3ccc(Br)c(C)c3)c3ccccc3C2=O)cc1	-5.0%[46.1 µM]	nt	-7.3%	-13.7%	-15.5%[46.1 µM]	4.7
CCn1c(=O)cc(SCC(=O)Nc2ccc(C)cn2)c2ccccc21	nt	?	10µM*	?	nt	-94.6*
O=C(CSc1nc2c([nH]c3ccccc32)c(=O)n1-c1ccc(F)cc1)NC1CCCCC1	-0.3%[46.1 µM]	nt	-16.6%[7.34 µM]	-17.0%[7.34 µM]	nt	-22.0
COC(=O)c1ccc(COc2ccccc2/C=C(\C#N)C(=O)Nc2c(C)cc(C)cc2C)cc1	?	?	-23.9%	-25.7%	?	-93.4*
O=C(CCS(=O)(=O)c1cc2c(cc1Cl)NC(=O)CO2)NCCc1ccc(Cl)cc1	-5.0%[46.1 µM]	nt	-0.5%	-3.7%	nt	12.2
COc1ccccc1N(CC(=O)NCCSCc1ccccc1)S(=O)(=O)c1ccc(C)cc1	?	25.1µM*	?	?	?	-63.1*!
Cn1cc(CN2CCCC(C(=O)Nc3cccc(-n4cccn4)c3)C2)cn1 (stereo not given)	16.3%[46.1 µM]	2.5%	-3.5%	-20.9%	4.8%[46.1 µM]	-7.5
CCN(c1ccc(OC)cc1)S(=O)(=O)c1c(C(=O)N2CCCCCC2)c(C)n(C)c1C	-16.5%[46.1 µM]	nt	-5.4%	1.8%	nt	-28.6
Cc1ccc2c(c1)C1CN(C)CCC1N2Sc1ccccc1[N+](=O)[O-] (stereo not given)	7.08µM*	-11.2%	-3.9%	?	?	-8.8
Cc1ccc(-n2c(=O)c3c4c(sc3n3c(C)nnc23)CO[C@H](C(C)C)C4)cc1	nt	nt	nt	nt	13.5%	nt
O=C(Nc1cccc(C(=O)N2CCCCC2)c1)c1nsc2ccccc12	?	nt	-24.0%	-12.0%	nt	38.6
COc1ccccc1CNC(=O)c1cn(C)c2ccc(S(=O)(=O)N3CCC(C)CC3)cc2c1=O	?	nt	9.6%	-5.6%	26.4%[46.1 µM]	6.6
COc1cc(C2C3C(=O)N(Cc4ccccc4)C(=O)C3ON2c2ccccc2)cc(OC)c1OC (stereo not given)	7.1%	-21.8%	-11.8%	nt	4.3%	-18.0
Cc1cc(C(=O)Nc2c(C)nn(Cc3c(Cl)cccc3Cl)c2C)no1	5.8µM*	-25.6%	nt	nt	2.59µM*	-61.9*
COc1ccc(-c2oc3c(OC)c(OC)c(OC)c(O)c3c(=O)c2OC)cc1OC	nt	10µM*	?	?	nt	?
CCOc1ccc(-n2c(=O)c3c(C)c(C)sc3n(CC(=O)NCCc3ccccc3)c2=O)cc1	-2.1%[46.1 µM]	nt	-8.6%	-12.6%	-10.5%[46.1 µM]	6.1
CN1C(=O)c2ccccc2Sc2ccc(NC(=O)N3CCN(c4cccc(Cl)c4)CC3)cc21	?	nt	-26.4%	-29.4%	11.2µM*	?
Cc1cn2c(=O)cc(COC(=O)c3ccccc3F)nc2s1	?	nt	?	?	nt	11.3
Cn1nc([N+](=O)[O-])nc1Sc1nnc(-c2ccccc2)o1	-27.4%	-29.6%	-18.3%	-27.0%	?	-90.0*
Cn1c(SCc2ccccc2Cl)nc2c([nH]c3ccccc32)c1=O	-0.5%[46.1 µM]	nt	-3.5%	-3.1%	nt	81.0
O=C(NCCCl)Nc1ccccc1OCCOc1ccccc1NC(=O)NCCCl	?	?	?	14.1µM*	-0.8%[46.1 µM]	18.3
Cc1c(P(=S)(c2ccccc2)c2ccccc2)[n+]2ccccc2n1CCc1ccccc1	nt	nt	nt	nt	nt	-97.6*
SMILES	Lassa entry inh	HCV inh	Vaccinia Venus	Vaccinia mCherry	Marburg entry inh	HCMV antiviral
O=C(Nc1ccc2c(c1)CCC2)c1ccc(F)cc1	?	?	-18.9%	-26.4%	11.2µM*	51.2
O=C(Nc1ccccc1)Nc1ccc(Cl)c(S(=O)(=O)N2CCOCC2)c1	-21.4%[46.1 µM]	?	-21.1%	i	?	-62.4*
COc1cc(/C=N/O)ccc1OCc1ccc(C(=O)O)cc1	?	27.4%	-0.4%	-6.8%	0.1µM*	58.6
CC1(C)N=C(N)N=C(N)N1c1cccc(C(=O)O)c1	28.4%	11.1%	-7.8%	i	29.9%	?
Cc1ccccc1-n1c(=O)n(Cc2ccccc2)c(=O)c2[nH]cnc21	12.6µM*	-7.7%	-16.8%	i	?	46.3
CCn1nc(NC(=O)c2ccncc2)c2cc3ccc(C)cc3nc21	-11.6%	?	nt	nt	?	14.3
COc1ccccc1CNc1ncnc2sccc12	?	?	-5.6%	i	6.31µM*	-75.9*
N=C1S/C(=C\c2ccccc2F)C(=O)N1c1ccc(F)cc1	7.2%	2.2%	nt	nt	-8.0%	-27.5
CCOC(=O)c1c(NC(=O)c2ccc(S(=O)(=O)N3CCC(C)CC3)cc2)sc2c1CCN(C(C)C)C2	1.3%[46.1 µM]	nt	-21.4%	-18.6%	nt	-18.0
Cc1ccc2nc(N(CCCN(C)C)C(=O)c3cc(-c4cccs4)nc4ccccc34)sc2c1	nt	11.2µM*	nt	nt	nt	22.6
O=C(CNC(=O)c1ccco1)OCC(=O)c1ccc(Cl)cc1	nt	16.9%	nt	nt	nt	-20.4
O=C(CNC(=O)c1ccco1)OCC(=O)c1ccc([N+](=O)[O-])cc1	-17.2%	1.4%	-2.3%	i	3.7%[46.1 µM]	-63.7*
CCOCc1c(C(=O)NC2=Nc3ccccc3NC(CC)=C2C(=O)OCC)oc2ccccc12	?	?	-13.3%	i	?	?
CC(=O)c1ccc(N2CCN(C(=O)/C=C/c3ccc(S(=O)(=O)NCc4ccco4)cc3)CC2)cc1	?	?	-13.9%	-9.0%	?	-66.2*
CCC[N+](C)(C)c1ccc(/C=C/c2ccnc3ccccc23)cc1	nt	nt	i	i	nt	nt
O=C1CN(C(=O)c2ccc(S(=O)(=O)N3CCCC3)cc2)C(c2ccc(F)cc2)c2cc(F)ccc2N1 (stereo not given)	?	nt	-19.3%	-12.1%	-19.5%[46.1 µM]	14.2
O=C(NCC1CC1)[C@@H]1[C@@H](CO)[C@@H]2Cn3c(cccc3=O)[C@@H]2N1Cc1cccc(F)c1	nt	nt	nt	nt	nt	-4.1
Cc1ccc(OCCOCCN2CCN(C)CC2)c(C(C)(C)C)c1	nt	?	nt	nt	nt	-24.8
Cc1cc(NC(=O)c2c(F)cccc2Cl)n(-c2nc3ccccc3[nH]2)n1	?	14.1µM*	?	-21.6%[1.46 µM]	?	?
O=C1C2=C(C(=O)c3ccccc31)[C@H]1O[C@](c3ccsc3)(Cc3c1ccc1ccccc31)O2	nt	nt	nt	nt	14.9%[14.2 µM]	nt
COC(=O)c1ccc(C)c(NC(=O)c2c(-c3ccccc3)noc2C)c1	-8.0%	8.9%	-16.6%	-1.6%	-21.7%	-9.1
CCn1c(=O)cc(OCC(=O)Nc2ccc(C)cn2)c2ccccc21	-8.9%	-14.7%	nt	nt	26.6%	-60.8*
